Several values for one entry are separate records, joined by “and”; a condition that tells them apart may be missing. Equal values may be shown once. Inconclusive results are not listed. Some compounds were tested as several samples or in several runs, with calls that do not always agree. Activity calls are given as the source filed them. Rule for the calls: active = hit-call score of the fitted dose curve at least 0.9, where 1 is the maximum; inconclusive = response in the unintended direction; inactive = score below 0.9.
target: Estrogen receptor beta (Homo sapiens) (UniProt Q92731); assay: OT_ER_ERbERb_0480: Odyssey Thera (OT) 8-hour HEK293T Protein-Complementation Assay for Estrogen Receptor-beta/-beta Homodimer (AID 2283357)
Sequence (Q92731 whole entry, looked up, the tested form may be a part): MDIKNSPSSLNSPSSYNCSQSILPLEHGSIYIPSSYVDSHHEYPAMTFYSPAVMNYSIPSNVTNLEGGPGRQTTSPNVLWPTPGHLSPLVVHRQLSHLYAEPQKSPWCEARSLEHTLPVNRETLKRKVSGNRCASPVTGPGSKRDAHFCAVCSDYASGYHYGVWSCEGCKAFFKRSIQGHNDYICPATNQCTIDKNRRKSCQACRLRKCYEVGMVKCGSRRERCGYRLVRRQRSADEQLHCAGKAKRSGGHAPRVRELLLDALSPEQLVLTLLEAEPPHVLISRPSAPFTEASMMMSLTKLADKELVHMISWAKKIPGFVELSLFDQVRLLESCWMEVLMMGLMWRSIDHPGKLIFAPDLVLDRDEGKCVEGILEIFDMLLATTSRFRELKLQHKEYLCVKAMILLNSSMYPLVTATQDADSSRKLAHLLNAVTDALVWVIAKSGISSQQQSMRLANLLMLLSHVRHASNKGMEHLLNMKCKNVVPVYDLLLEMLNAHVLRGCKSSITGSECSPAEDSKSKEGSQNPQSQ
Protocol: OT_ER_ERbERb_0480 is a cell-based assay that uses HEK293T, a human kidney cell line, with measurements taken at 8 hours after chemical dosing in a 384-well plate.OT_ER_ERbERb_0480 is one of one assay component(s) measured or calculated from the OT_ER_ERbERb_0480 assay. It is designed to make measurements of protein fragment complementation, a form of binding reporter, as detected with fluorescence intensity signals by Protein-fragment Complementation technology.Data from the assay component OT_ER_ERbERb_0480 was analyzed into 1 assay endpoint. This assay endpoint, OT_ER_ERbERb_0480, was analyzed in the positive analysis fitting direction relative to DMSO as the negative control and baseline of activity. Using a type of binding reporter, measures of receptor for gain-of-signal activity can be used to understand the binding at the pathway-level as they relate to the gene ESR2. Furthermore, this assay endpoint can be referred to as a primary readout, because the performed assay has only produced 1 assay endpoint. To generalize the intended target to other relatable targets, this assay endpoint is annotated to the nuclear receptor intended target family, where the subfamily is steroidal.
Protein-fragment complementation assay, or PCA, is a method for the identification and quantification of protein-protein interactions. In the PCA, the proteins of interest ("bait" and "prey") are each covalently linked to fragments of a third protein (e.g. DHFR, which acts as a "reporter"). Interaction between the bait and the prey proteins brings the fragments of the reporter protein in close proximity to allow them to form a functional reporter protein whose activity can be measured. The OT ER beta / ER beta assay is a homodimer PCA of the ligand binding domain (LBD; amino acids 310-547) of human ER beta stably expressed in HEK293T cells. […] Cells are fixed in 4 percent formaldehyde and stained with Draq5 (BioStatus) to identify cells prior to signal detection. Fluorescent signal in the basal state of the assay is very low and is primarily punctuate and cytoplasmic. Modulation of this assay is quantified as an increase in mean fluorescence intensity in the nucleus (for agonists) or in the nucleus and cytoplasm (antagonists) relative to vehicle controls, and can be quantified on a high content imaging device or a laser scanning cytometer. The latter instrument is favored for this assay because of the rapid mode of data acquisition, the ability to acquire data from the entire cell population in a well (as opposed to a fraction of the well on the high content devices) and the larger dynamic range typically achieved with this instrument. To assess sensitivity of the ER beta/ER beta LBD assay to ligand, cells were treated with the ER agonist 17- beta-estradiol (E2) in 10-point concentration- response format for 8 hours and monitored response on a laser scanning plate cytometer (Acumen eX3; TTP Lab Tech).

Compound	outcome	AC50
CC(C)C1(C)N=C(c2nc3ccccc3cc2C(=O)O)NC1=O (stereo not given)	inactive	–
CCCCNC(=O)OCC#CI	inactive	–
CCNc1nc(Cl)nc(NCC)n1	inactive	–
C#CCOS(=O)OC1CCCCC1Oc1ccc(C(C)(C)C)cc1 (stereo not given)	inactive	–
CC1=C(C(=O)Nc2ccccc2)SCCO1	inactive	–
COc1ccc(C(c2ccc(OC)cc2)C(Cl)(Cl)Cl)cc1	–	3.79 µM (active) and 3.62 µM (active) and 3.92 µM (active)
CC1COC(Cn2cncn2)(c2ccc(Oc3ccc(Cl)cc3)cc2Cl)O1 (stereo not given)	inactive	–
CNC(=S)S	inactive	–
CCc1nn(C)c(C(=O)NCc2ccc(C(C)(C)C)cc2)c1Cl	inactive	–
CCCCOC(=O)c1ccccc1C(=O)OCCCC	–	28.8 µM (active) and 38.1 µM (active) and 34.2 µM (active)
CCCCC(CC)COC(=O)c1ccccc1C(=O)OCC(CC)CCCC (stereo not given)	inactive	–
COP(=S)(OC)Oc1nc(Cl)c(Cl)cc1Cl	inactive	–
N#CC(CCc1ccc(Cl)cc1)(Cn1cncn1)c1ccccc1 (stereo not given)	inactive	–
COC(=O)C(C)Oc1ccc(Oc2ccc(Cl)cc2Cl)cc1 (stereo not given)	inactive	–
COC(=O)N(OC)c1ccccc1COc1ccn(-c2ccc(Cl)cc2)n1	inactive	–
CC(C)Oc1cc(-n2nc(C(C)(C)C)oc2=O)c(Cl)cc1Cl	inactive	–
C=CC1(C)OC(=O)N(c2cc(Cl)cc(Cl)c2)C1=O (stereo not given)	inactive	–

Compound	outcome	AC50
CCCCNC(=O)n1c(NC(=O)OC)nc2ccccc21	inactive	–
Oc1ccccc1-c1ccccc1	inactive	57.5 µM (active)
CCNc1nc(Cl)nc(NC(C)C)n1	inactive	–
CCOc1cc(Oc2ccc(C(F)(F)F)cc2Cl)ccc1[N+](=O)[O-]	inactive	–
COc1nc(NC(C)C)nc(NC(C)C)n1	inactive	–
CCOC(=O)C(Cl)Cc1cc(-n2nc(C)n(C(F)F)c2=O)c(F)cc1Cl (stereo not given)	inactive	–
OC(c1ccc(Cl)cc1)(c1cncnc1)c1ccccc1Cl (stereo not given)	–	12.5 µM (active)
COc1cnc(OC)n2nc(NS(=O)(=O)c3c(OCC(F)F)cccc3C(F)(F)F)nc12	inactive	–
Cc1ccc(-c2c(Cl)nc(C#N)n2S(=O)(=O)N(C)C)cc1	inactive	–
CCOP(=S)(OCC)SCn1c(=O)oc2cc(Cl)ccc21	inactive	–
CC(C)(C)c1ccc(CSc2cnn(C(C)(C)C)c(=O)c2Cl)cc1	inactive	–
Fc1ccc(Oc2ccnc3cc(Cl)cc(Cl)c23)cc1	inactive	–
CS/C(C)=N/OC(=O)N(C)SN(C)C(=O)O/N=C(\C)SC	inactive	–
COC(=O)c1ccccc1C(=O)OC	inactive	–
CN(C)C(=S)SSC(=S)N(C)C	inactive	–
Cc1c(F)c(F)c(COC(=O)C2C(/C=C(\Cl)C(F)(F)F)C2(C)C)c(F)c1F (stereo not given)	inactive	–
COP(N)(=O)SC (stereo not given)	inactive	–

Reference: PubChem BioAssay (EPA / NIEHS)
